The list is not random: actives were taken first. Their share in the collection is about 32%.
CYP2C19 act – increases human CYP2C19 enzyme activity; activation factor at 5 µM; 96,000 tested, under 10 active; recombinant CYP2C19, luciferin-H EGE luminescence; hits give high values; 0 = fully inhibited enzyme, 1 = untreated enzyme; P33261;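 active means activation factor of at least 2 at 5 µM in the primary screen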;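 further: 0 = wells with 2.5 mM tranylcypromine and 1 = vehicle-only wells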
Target sequence (P33261 whole entry, looked up): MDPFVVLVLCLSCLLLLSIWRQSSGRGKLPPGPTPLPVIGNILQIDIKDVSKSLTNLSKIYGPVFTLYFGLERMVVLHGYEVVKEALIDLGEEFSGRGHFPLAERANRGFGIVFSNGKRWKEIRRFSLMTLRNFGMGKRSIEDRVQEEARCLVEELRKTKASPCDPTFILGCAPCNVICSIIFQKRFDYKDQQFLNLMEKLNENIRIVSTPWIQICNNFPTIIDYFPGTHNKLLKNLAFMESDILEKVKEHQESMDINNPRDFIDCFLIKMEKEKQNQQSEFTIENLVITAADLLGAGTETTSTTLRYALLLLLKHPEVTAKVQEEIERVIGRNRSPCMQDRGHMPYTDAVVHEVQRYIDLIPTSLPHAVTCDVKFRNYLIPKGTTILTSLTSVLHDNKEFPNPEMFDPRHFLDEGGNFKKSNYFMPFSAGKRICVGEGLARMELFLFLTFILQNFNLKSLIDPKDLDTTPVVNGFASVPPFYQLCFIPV
CYP2C9 activ – CYP2C9 (human) activation. P11712. 96,000 compounds, 1.4% hits. recombinant CYP2C9, luciferin-H conversion, luminescence; hits give high values; factor 1 = untreated enzyme, 0 = blocked. activation factor at 5 µM;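 active means activation factor of 2 or more for CYP2C9 at a 5 µM dose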;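 further: 0 = sulfaphenazole-blocked wells and 1 = vehicle-only wells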
CYP2C19 inhib – inhibitors of human CYP2C19 | P33261 | CYP2C19 Supersomes, luciferin-H EGE luminescence, 30 min | inhibition, % at 5 µM | 96,000 compounds, 21% hits | AID 778;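 active means CYP2C19 inhibition above a set limit at 5 µM in the primary screen, cut at about 50% in these data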;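 further: plate controls were negative control wells for no effect and 2.5 mM tranylcypromine positive control for full effect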
PostGolgi yeast – growth inhibition of a yeast mutant, post-Golgi transport screen. post-Golgi transport phenotypic cell assay. inhibition, % at 10 µM. 98,000 compounds, 0.9% hits. AID 739;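 further: yeast cells grown in 1536-well plates; yeast grown about 18 h at 30C before absorbance read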
CYP2C9 inhib – human CYP2C9 inhibition. P11712. inhibition, % at 5 µM. 96,000 compounds, 20% hits. AID 777. CYP2C9 Supersomes, luciferin-H conversion, luminescence;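 active means blocking of liver enzyme CYP2C9 beyond about 50% at 5 µM, limit read from the data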
PostGolgi ctrl – inhibits growth of the yeast control strain; efflux-deficient yeast background strain, growth absorbance A615, 16 h; inhibition, % at 10 µM; 98,000 compounds, 5% hits; AID 738
The depositor's hits bear a star; nt = not tested or not shown. Unless noted, no stated cut-off is given here; in the data, active means inhibition above about 30%; inactive means the rest.

SMILES	CYP2C19 act	CYP2C9 activ	CYP2C19 inhib	PostGolgi yeast	CYP2C9 inhib	PostGolgi ctrl
O=C(NCCCN1CCOCC1)c1c(F)cccc1F	1	1	-4	7	-3	13
CCN(CC)S(=O)(=O)c1ccc(O)c(C(=O)OCC(=O)N(C)Cc2ccccc2)c1	0.7	0.2	31	4	75*	-12
O=C(O)COCc1nc2ccccc2[nH]1	1	1	3	-5	1	21
CCOc1ccccc1NC(=O)N1CCCC1C(=O)Nc1ccc(-n2cnnn2)c(C)c1 (configuration not stated)	0.3	0.2	70*	-9	79*	-8
Cc1ccc(C)c(NS(=O)(=O)c2cc(C(=O)NCCSC3CCCCC3)ccc2C)c1	0.4	0.2	59*	-3	79*	41*
O=P(Cc1ccccn1)(c1ccccc1)c1ccccc1	1	0.9	-4	8	6	-5
COc1ccc(S(=O)(=O)N(C)CC(=O)N2CCN(Cc3ccccc3)CC2)cc1C	0.7	2.4*	32	11	-137	3
Cc1cccc(-n2c(C)n[nH]c2=S)c1C	1.2	1.3	-23	6	-32	-1
N#Cc1c(-c2ccc(Cl)cc2)ccn2nc(C3CCCCC3)nc12	0.7	0.1	26	2	85*	7
CCOc1ccccc1N(C(=O)CNC(=O)c1ccco1)C(C(=O)NC(C)(C)C)c1ccncc1 (configuration not stated)	0.6	0.7	38	-2	30	-7
COc1cc(OC)c(-c2nc3cnccc3n2C)cc1OC	0.2	0.6	75*	-4	35	9
COC(=O)/C=C/S(=O)(=O)c1ccc(NC(C)=O)cc1	1	1	-1	4	1	3
COc1ccc(Cn2c3nc4ccccc4nc3c3c(=O)n(Cc4ccco4)cnc32)cc1	0.7	0.4	32	nt	62*	nt
FCCCOc1ccc(/C=N/OCc2ccc(Cl)cc2Cl)cc1	1	0.9	4	4	12	6
O=C(CCC1COc2ccccc2O1)Nc1cccnc1 (configuration not stated)	0.2	0.5	81*	-5	45	12
Cc1ccc(N2C(=O)c3n[nH]c(C)c3C2c2ccco2)cc1 (configuration not stated)	0.9	1.1	6	8	-6	4
CCC(Sc1nc2n[nH]c(C)c2c(=N)n1-c1cccc(Cl)c1)C(=O)NCCOC (configuration not stated)	0.7	0.4	35	-3	65*	5
COc1ccc(-c2noc(CCC(=O)NC3CCN(Cc4ccccc4)CC3)n2)cc1	0.3	0.2	73*	-1	84*	-6
O=C(N/N=C/c1ccccc1Cl)c1cccc(F)c1	0.6	0.7	44	-22	29	-2
Cc1nc(C)c(-c2csc(NCc3ccccc3)n2)s1	0.2	0.8	83*	-5	17	8
O=S(=O)(NCCc1csc(-c2ccc(C(F)(F)F)cc2)n1)c1ccc2c(c1)OCCO2	0.6	1.2	38	-2	-21	19
CC1=C(C(=O)NCc2ccccc2)C(c2cccs2)n2ncnc2N1 (configuration not stated)	0.9	1	7	-7	4	-5
O=C(O)C=C1CCN(c2ncc(C(F)(F)F)cc2Cl)CC1	nt	nt	nt	-2	nt	7
Cc1ccc(C(=O)N2CCN(c3ccc(Cl)cc3)CC2)cc1	0.5	0.5	54*	5	51*	20
Cc1cc(C)n(C(=O)c2cccc(S(=O)(=O)N3CCCC3)c2)n1	0.2	0.3	76*	6	72*	3
SMILES	CYP2C19 act	CYP2C9 activ	CYP2C19 inhib	PostGolgi yeast	CYP2C9 inhib	PostGolgi ctrl
Cc1cc(/C=C(\C#N)C(=O)NCc2ccco2)c(C)n1C1CCCC1	1.2	0.8	-23	2	22	20
O=C(Oc1ccc2ccccc2c1)c1ccco1	1	0.9	2	-6	11	27
COCCN1Cc2cccc(C(=O)Nc3ccc(C)c(C)c3)c2C1=O	1	0.6	3	8	41	25
COc1ccc(C)cc1NC(=O)CSc1nnc(COc2ccccc2)n1Cc1ccco1	0.1	0.5	87*	14	49	25
O=C(Cc1ccccc1)Nc1nc(=O)c2ccccc2s1	0.7	0.8	26	-6	16	17
CCC1CCCCN1S(=O)(=O)c1ccc2c(c1)CCN2C(=O)C1CCC1 (configuration not stated)	0.7	0.5	28	1	52*	68*
Cc1ccc(/C=N/NC(=S)NC(C)C)o1	0.5	1.1	51*	14	-11	-1
COc1ccc(NC(=O)c2cc3ccccn3n2)cc1	0.6	0.8	38	-4	18	-5
CC(C)(C)C(=O)CN1CCN(C2c3ccccc3-c3ccccc32)CC1	0.6	0.9	40	-3	9	5
Cc1ccc(Oc2ccccc2)c(NC=O)c1	0.7	1	30	0	-1	4
Nc1ccccc1OCCOCCOc1ccccc1N	0.6	1	40	4	0	-2
CCc1ccc(C(=O)NC(C(=O)O)C(C)C)cc1 (configuration not stated)	1	0.9	2	-5	6	-2
O=C(NCCSCc1ccccc1)c1cc(S(=O)(=O)N2CCOCC2)ccc1F	0.5	0.3	51*	-3	70*	1
Clc1cccc(/C=N\Nc2nccs2)c1	1	0.9	4	2	15	12
Cc1ccc(SC(C)c2nc(-c3ccccc3)no2)cc1 (configuration not stated)	0.1	0.2	90*	-6	85*	14
Cn1c(SCC(=O)NC(C)(C)C)nnc1-c1cccc(NC(=O)c2ccccc2F)c1	0.9	1	5	-1	2	1
C=CCSc1nnc(-c2ccc(Cl)cc2Cl)o1	0.2	0.7	84*	9	32	9
CN(C)c1ccc(NC(=O)CSc2nc(N)c(C(=O)Nc3ccc(N(C)C)cc3)s2)cc1	0.7	0.7	28	-2	33	-3
Fc1ccc(-c2nnc3ccc(N4CCc5ccccc5C4)nn23)cc1	0.4	0.1	57*	-3	86*	59*
COc1ccc(-c2noc(-c3ccccc3C(=O)NCc3ccco3)n2)cc1OC	0.7	0.8	31	-2	21	31*
Cc1ccc(-c2cc(-c3nnc(SCC(=O)NCC(C)C)n3N)c3ccccc3n2)cc1	0.6	0.2	39	-8	78*	11
CC(=O)Nc1cc2c(cc1NC(=O)c1cnccn1)OCCO2	0.7	1	30	-4	-3	1
Cc1occc1-c1nnc(SCC(=O)c2cc3ccccc3oc2=O)o1	0.8	0.1	19	10	90*	19
O=C(O)C1[C@H]2C(=O)N(C3CCCC3)C[C@]23C=C[C@H]1O3 (some centres not stated)	1	1	3	9	4	10
Cn1nnc2cc(C(=O)N3CCC(c4ccccc4)C3)ccc21 (configuration not stated)	0.2	0.7	80*	-5	25	20
O=C(Oc1ccc(Cl)cc1)c1ccc(COC(=O)c2cnccn2)cc1	0.5	0.7	50	-5	27	11

Source: PubChem BioAssay
